The target of the assay is AMP-activated protein kinase, AMPK (Homo sapiens) (UniProt P54646+O43741+P54619+Q9UGJ0+Q9Y478+Q13131+Q9UGI9). As to the kind of experiment: AMP-dependent Kinase enzyme assay. An in vitro enzyme assay that detects ADP turnover that is directly proportional to AMPK activity. This uses naive AMPK that is activated during the assay with MK-8722. It is filed as functional. Also on record: scale not given: direction of the effect not stated beside the values. To be noted: 30 µM.
In the case of `COc1ccccc1CN(Cc1nc(C)no1)C1CC1`, the Percent Effect came out at 6.47%.
In the case of `COc1ccc(C(C)NCCc2ccc(NC(C)=O)cc2)c(OC)c1` (centres undefined), the Percent Effect is 8.45%.
For the compound `c1ccc(C2CN(C3CC3)CC3(CCN(Cc4ncc[nH]4)CC3)C2)cc1` (centres undefined), the Percent Effect came to 6.22%.
`CSc1nccc(N2CCC(NCc3ccc4c(c3)OCO4)CC2)n1`: the Percent Effect came out at 15%.
The same measure for `CCNC(=O)c1ccc(NC(=O)N(C)Cc2cc(C)on2)c(C)c1`: 10.2%; for `O=C(NCC(O)Cc1ccccc1)c1ccc2[nH]c(=O)[nH]c2c1` (centres undefined): 11.7%; for `CN(CCCO)Cc1cc(Cl)ccc1OCC(O)CN1CCCCCC1` (centres undefined): -10.6%.
The same measure for `Cc1ccc(C2CSCCN2CCS(C)(=O)=O)cc1` (centres undefined): -3.45%; for `CC(C)c1nc(CN(C)C(=O)C(O)c2ccc(Cl)cc2)cs1` (centres undefined): -2.36%.
The same measure for `O=C(NCc1ccc(-n2cncn2)nc1)c1cc(Cl)ccn1`: -4.58%; for `COCc1nn(Cc2ccc(Br)s2)c(=O)o1`: 13.5%; for `Nc1ncnc2nc(C3CCCCN3)ccc12` (centres undefined): 15.5%.
For the compound `O=C(c1cccc2ccnn12)N1CCC[C@H]1CN1CCCC1`, the Percent Effect was -0.374%.
Consider `O=C(NCCC1CN(C2CCCC2)CCO1)c1c[nH]c(=O)[nH]c1=O` (centres undefined), for which the Percent Effect turned out to be 5.79%.
Consider `Cn1ccnc1-c1cnn(CC(=O)Nc2ccnn2C)c1`, for which the Percent Effect is -2.32%.
Consider `COc1cc(COCC2CCN(Cc3cccnc3)CC2)cc(OC)c1`, for which the Percent Effect was determined as 1.38%.
The same measure for `NC(=O)c1ccc(NC(=O)N2CCN(c3cccs3)CC2)c(F)c1`: 2.09%; for `CCc1ccc(C(=O)NC2CCN(c3ccn(C)n3)C2)o1` (centres undefined): 1.78%.
In the case of `COc1cc(F)cc2sc(NC(=O)COCC3CCCO3)nc12` (centres undefined), the Percent Effect came out at 1.22%.
In the case of `Cc1cc(NCCNc2cccnc2)nc(-c2ccccc2O)n1`, the Percent Effect turned out to be 19.9%.
The same measure for `CCc1nc(CSc2nnc(N)n2C2CC2)no1`: 7.62%; for `CC(C)c1nc(C2CCCN2CCNS(C)(=O)=O)no1` (centres undefined): 9.75%.
Turning to `CCN(CC)CCNCc1cc(O)c2cc(C)ccc2n1`, the Percent Effect stood at 0.484%.
Regarding `CNC(=O)Cc1ccc(NC(=O)NCC(C)c2ncc(C)s2)cc1` (centres undefined), the Percent Effect was -3.25%.
`CC(C)CNC(=O)c1sccc1-n1cnnn1`: the Percent Effect was determined as 10.8%.
Turning to `CCc1nc(C)c(CN2CCOC(CCCC(C)C)C2)[nH]1` (centres undefined), the Percent Effect is -6.7%.
The same measure for `CSc1ccc(C(=O)C2CCCN(C(=O)CCCn3cncn3)C2)cc1` (centres undefined): 9.79%; for `CNC(=O)c1cn2cc(-c3cccc(Cl)c3)n(CC=C(C)C)c(=O)c2n1`: 2.79%.
The same measure for `Cn1cccc1CN(C(=O)Cc1cccs1)C1CC1`: -4.04%.
The same measure for `CNC(=O)c1noc(CN2CC[C@](C)(O)[C@H](C)C2)n1`: -4.9%; for `CC1C(=O)NCCN1CCOc1ccc(C#N)cc1` (centres undefined): 3.66%.
For the compound `O=C(CCn1cccn1)NCCOc1cccc(Cl)c1`, the Percent Effect is -3.1%.
Consider `CNC(=O)CN(C)C(=O)c1ccc(-c2nc(C)cs2)cc1`, for which the Percent Effect was -2.2%.
Take `CC(C)(C)c1nc(CNc2cc3c(cc2Cl)NC(=O)CO3)no1`: the Percent Effect was 2.92%.
On to `Cc1nsc(N2CCN(CC(=O)N(C3CC3)C(C)C3CC3)CC2)n1` (centres undefined), for which the Percent Effect worked out at 7.84%.
The same measure for `CCCn1nnnc1CN(CC)CC1COc2ccccc2O1` (centres undefined): 1.1%; for `O=C(Nc1ccc(I)cc1C(=O)NCCN1CCOCC1)c1ccco1`: 12.6%; for `CCOc1ccccc1CCC(=O)Nc1c(C)nn(C)c1C`: 8.9%.
The same measure for `Cc1cc(CN(C)C(C(=O)O)c2cccc(C(F)(F)F)c2)on1` (centres undefined): 3.9%.

For the origin of these results see ChEMBL document CHEMBL3988442, “University of Dundee, Small-Polar-MMV Screening Library” (2021).
